{
  "source": "PubChem BioAssay AID651774",
  "about": "(Broad Institute, 2012)",
  "note": "Potency and affinity values are given separately. Activity calls are given as the source filed them. No rule for the calls is given here.",
  "data": [
    {"assay": "HeLa cell viability loss – 24 h, dry powder, cytotoxicity control, dose response (AID 651774)", "details": "CellTiter-Glo ATP luminescence; series mostly up to 35 µM; activity change, negative = cytotoxicity: at the top concentration", "values": [
      {"molecule": "O=C(Cc1ccc2ccccc2c1)NC1CCCC1", "activity change, negative = cytotoxicity": "3.82% (inactive)"},
      {"molecule": "O=C(Nc1nnc(-c2ccc3c(c2)OCCO3)o1)C1CCCCC1", "activity change, negative = cytotoxicity": "-9.17% (inactive)"},
      {"molecule": "CN(C(=O)Cc1ccc(-c2ccccc2)cc1)C1CCCC1", "activity change, negative = cytotoxicity": "-9.17% (inactive)"},
      {"molecule": "Cn1nnc(NCc2ccc(N3CCCC3)cc2)n1", "activity change, negative = cytotoxicity": "-6% (inactive)"},
      {"molecule": "O=C(Cc1ccc(-c2ccccc2)cc1)NC1CCOCC1", "activity change, negative = cytotoxicity": "-3.83% (inactive)"},
      {"molecule": "O=C(Cc1ccccc1I)NC1CCCC1", "activity change, negative = cytotoxicity": "-0.327% (inactive)"},
      {"molecule": "Cn1nnc(NCc2ccccc2)n1", "activity change, negative = cytotoxicity": "-9.85% (inactive)"},
      {"molecule": "CC(C(=O)NC1CCCC1)c1ccc(-c2ccccc2)cc1", "note": "(stereo not drawn)", "activity change, negative = cytotoxicity": "6.08% (inactive)"},
      {"molecule": "Cc1ccccc1CC(=O)NC1CCCC1", "activity change, negative = cytotoxicity": "0.361% (inactive)"},
      {"molecule": "Cn1nnnc1NCc1ccccc1", "activity change, negative = cytotoxicity": "11.8% (inactive)"},
      {"molecule": "CN(Cc1ccc(N2CCCC2)cc1)c1nnnn1C", "activity change, negative = cytotoxicity": "-7.51% (inactive)"},
      {"molecule": "O=C(Cc1cccc(OC(F)(F)F)c1)NC1CCCC1", "activity change, negative = cytotoxicity": "-1.72% (inactive)"},
      {"molecule": "O=C(Cc1ccc(-c2ccccc2)cc1)N1CCOCC1", "activity change, negative = cytotoxicity": "6.81% (inactive)"},
      {"molecule": "O=C(Cc1ccncc1)NC1CCCC1", "activity change, negative = cytotoxicity": "-5.41% (inactive)"},
      {"molecule": "CC(C)(C)OC(=O)N1CCC(NC(=O)Cc2ccc(-c3ccccc3)cc2)CC1", "activity change, negative = cytotoxicity": "2.47% (inactive)"},
      {"molecule": "Cn1nnnc1NCc1ccc(N2CCCC2)cc1", "activity change, negative = cytotoxicity": "-3.44% (inactive)"},
      {"molecule": "N#Cc1ccc(CC(=O)NC2CCCC2)cc1", "activity change, negative = cytotoxicity": "12.5% (inactive)"},
      {"molecule": "O=C(NC1CCCC1)Oc1ccc(-c2ccccc2)cc1", "activity change, negative = cytotoxicity": "-2.37% (inactive)"},
      {"molecule": "O=C(Cc1cccc(Cl)c1)NC1CCCC1", "activity change, negative = cytotoxicity": "-1.26% (inactive)"},
      {"molecule": "CC(C)c1ccc(CNc2nn[nH]n2)cc1", "activity change, negative = cytotoxicity": "-3.7% (inactive)"},
      {"molecule": "O=C(Cc1ccc(OC(F)(F)F)cc1)NC1CCCC1", "activity change, negative = cytotoxicity": "5.09% (inactive)"},
      {"molecule": "O=C(Cc1ccccc1Cl)NC1CCCC1", "activity change, negative = cytotoxicity": "-2.88% (inactive)"},
      {"molecule": "O=C(NCc1ccc(-c2ccccc2)cc1)C1CCCC1", "outcome": "inactive"},
      {"molecule": "O=C(Cc1ccc(-c2ccccc2)cc1)NCc1ccccc1", "activity change, negative = cytotoxicity": "-5.28% (inactive)"},
      {"molecule": "O=C(O)Cc1ccc(-c2ccccc2)cc1", "activity change, negative = cytotoxicity": "-10.5% (inactive)"},
      {"molecule": "O=C(Cc1ccc(-c2ccccc2)cc1)NCC1CCCC1", "activity change, negative = cytotoxicity": "9.56% (inactive)"},
      {"molecule": "O=C(Cc1ccccc1C(F)(F)F)NC1CCCC1", "activity change, negative = cytotoxicity": "5.34% (inactive)"},
      {"molecule": "FC(F)(F)c1ccc(CNc2nn[nH]n2)cc1", "activity change, negative = cytotoxicity": "1.22% (inactive)"}
    ]}
  ]
}
